Source: PubChem
The list is not random: actives were taken first. Their share in the collection is about 3.6%.
ClpP mod: qHTS Assay for Activators of ClpP; AID 651965, 2013; purified B. subtilis ClpP, FRET peptide cleavage, 20 min; Potency, µM (top dose mostly 57.5 µM), for the others: at the highest dose activity change, negative = active; 340,000 tested, 1.9% active; ATP-dependent Clp protease proteolytic subunit (Bacillus subtilis (strain 168)), P80244; active = well fitted falling curve with a large enough effect; inconclusive = small, poorly fitted or top-dose-only effect; inactive = no such curve, though single readings can be large or run the other way; note: the source files actives as falling curves though it sought activators and does not explain the sign; nearly all actives have a fitted effect of over 65% in size
Target sequence (P80244 whole entry, looked up): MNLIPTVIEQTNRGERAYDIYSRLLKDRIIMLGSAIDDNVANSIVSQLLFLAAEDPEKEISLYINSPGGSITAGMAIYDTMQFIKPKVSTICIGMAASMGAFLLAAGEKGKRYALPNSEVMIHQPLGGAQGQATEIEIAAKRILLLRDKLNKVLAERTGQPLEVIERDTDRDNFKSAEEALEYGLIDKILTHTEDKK
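ClpP 10 microg/mL final, pH 8 Tris/KCl buffer with BSA, glycerol, Tween-20; compound pinned in; FRET-FV substrate; RT 20 min; Ex320/Em430; ΔFRET vs ADEP 5.8 microM, DMSO, no enzyme.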
TDP43 rescue: inhibitors of TDP-43 toxicity in yeast. 410,000 tested, 1.8% active. TDP-43 expressing yeast growth rescue, BacTiter-Glo, 24 h. Potency, µM (series often up to 46.1 µM), inactives show at the highest dose growth rescue (activation), actives largely listed as activators; note: % of control where 0% means no effect; nearly all actives have a fitted effect of over 50% in size
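Cell-based yeast growth screen: TDP-43 expression induced in galactose, inoculum OD600=0.02 after raffinose pregrowth to mid-log. Read-out BacTiter-Glo luminescence at 24 hr, 30 deg C; inhibition of toxicity seen as signal increase.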
MmCpn inh: inhibitors of Methanococcus maripaludis chaperonin TRiC (MmCpn) | Potency, µM (highest dose often 76.9 µM), inactives show at the top dose activity, negative = inhibition, usual class: inhibitors | 330,000 tested, 0.031% active | purified Mm-Cpn ATPase, ADP Transcreener TR-FRET; note: % is set by controls: 0 for no effect and ±100 for the full control effect; nearly all actives have a fitted effect of over 80% in size
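Reaction buffer contained 30 mM Tris pH 7.4, 100 mM KCl, 5 mM MgCl2 and 1 mM DTT. Mm-CPN (25 nM final) hydrolysed 10 uM ATP over 30 min at 37°C; ADP was read by HTRF.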
Abeta yeast res: A-beta toxicity reversal in yeast | AID 1347071 | 410,000 tested, 0.063% active | Potency, µM (highest dose often 46.1 µM), usual class: activators | yeast expressing A-beta42, growth rescue, OD600, 48 h; response scale: 0% DMSO, 100% iron-clioquinol control; note: nearly all actives have a fitted effect of over 55% in size
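Yeast A-beta toxicity model in growth medium with pinned compounds, 48 h at 30 C; growth read as absorbance at 600 nm. Normalized to FeCl3/clioquinol equimolar mix (positive) and DMSO (negative).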
aSyn rescue: inhibitors of alpha-synuclein toxicity in yeast. Yeast expressing alpha-synuclein, growth rescue, BacTiter-Glo, 24 h. Potency, µM (titrated, usually from 46.1 µM), for the others: top-dose growth rescue (activation), usual class: activators. 370,000 tested, 0.14% active; note: % of control where 0% means no effect; nearly all actives have a fitted effect of over 65% in size
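Readout is rescue of growth in alpha-synuclein-expressing yeast, so inhibitors of toxicity appear as activators. Growth after 24 hr at 30 deg C in galactose medium is quantified by luminescence.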
FUS yeast rescue: rescues growth of FUS-expressing yeast | 390,000 tested, 0.24% active | Potency, µM (titrated, usually from 76.6 µM), actives largely listed as activators | S. cerevisiae FUS-expressing, growth rescue, OD600, 24 h;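 note: plate controls were DMSO vehicle for no effect and reference control for full effect; nearly all actives have a fitted effect of over 55% in size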
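Absorbance at 600 nm, taken 24hr after compound addition, measured rescue of FUS-yeast growth at 30C. Induction used 2% galactose with seeding at OD 0.005. Controls: CP55940 from 92uM final, DMSO only.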
The depositor's hits bear a star; i = inactive; ? = inconclusive; nt = no result shown; [ ] = another dose, or the depositor's remark. Unless noted, calls come from the whole dose curve; as a rule, active = well fitted curve in the direction sought with a large enough effect; inconclusive = small, poorly fitted or top-dose-only effect, or another doubt; inactive = no such curve, though single readings can be large; an effect the other way counts as inactive or inconclusive. Potency is the fitted concentration of half-maximal effect.

SMILES	ClpP mod	TDP43 rescue	MmCpn inh	Abeta yeast res	aSyn rescue	FUS yeast rescue
O=C(Cc1cccs1)Nc1nnc(Cc2ccccc2)s1	1.4%	-14.4%	-1.1%	i	-1.5%	i
O=C(N/N=C\c1ccccn1)C1COc2cc3ccccc3cc2O1 (centres undefined)	-0.7%	8.9%	3.3%	?	20µM*	i
O=C(c1c(F)c(F)c(F)c(F)c1F)N1CCN(c2cccc(C(F)(F)F)c2)CC1	-0.8%	15.8µM*	2.6%	i	4.7%	i
C=C1C=C(C)n2ncc(C(=O)Nc3cccc4cnccc34)c2N1	-8.2%	nt	nt	nt	?	nt
CCN1CCN(CCC(=O)Nc2cc(OC)cc(OC)c2)CC1	28.2µM*	2.5%	-3.0%	i	-7.6%	i
COc1cccc(-c2cnc3c(NC=O)cc(-c4ccccc4Oc4ccccc4)cn23)c1	-22.3%	35.5µM*	nt	i	?	?
CCc1ccccc1Nc1ccc(C(=O)O)cc1N	28.2µM*	?	-24.6%	i	6.1%	i
CCc1nc2sc(C#N)c(N)c2c2c1CCCC2	28.2µM*	4.7%	nt	i	15.5%	i
CC1(C)CCC(c2ccc(Cl)cc2)=C(CN2CCN(c3ccc(C(=O)NS(=O)(=O)c4ccc(N[C@H](CCN5CCOCC5)CSc5ccccc5)c(S(=O)(=O)C(F)(F)F)c4)cc3)CC2)C1	-11.5%	nt	nt	nt	-5.9%	nt
O=C(NC1CCCCCC1)c1ccc2nc3cc(Cl)ccc3c(=O)n2c1	25.1µM*	-10.0%	1.7%	i	6.0%	i
CCCCc1ccc(NC(=O)c2cc3c(=O)n4ccccc4nc3n2C)cc1	-24.5%	0.0%	nt	i	nt	i
COc1ccc(C(=O)NCCSCc2ccccc2C)cc1	-4.5%	?	-4.7%	i	7.8%	i
Clc1ccc(-c2nnc(C3CCCCC3)o2)cc1	1.9%	11.2µM*	1.7%	i	-3.4%	i
Cc1nc2c([nH]1)C1(CCN(Cc3ccccc3)CC1)C(C#N)=C(N)O2	15.8µM*	9.8%	-2.2%	i	1.9%	i
O=C(CSCc1cnn(-c2ccccc2)c1-n1cccc1)NCc1cccc(Cl)c1	-22.2%	?	nt	i	nt	?
Cc1ccc(SCC(=O)Nc2nccs2)cc1	-0.1%	11.2µM*	3.7%	i	0.7%	i
COc1ccc(-c2c(-c3ccccc3OC)sc3ccccc23)cc1	4.2%	1.3%	14.1µM*	i	19.3%	i
Cc1ccc(S(=O)(=O)N2CCN(C(=O)c3ccc(N4CCCC4)c([N+](=O)[O-])c3)CC2)cc1	-2.0%	7.4%	0.9%	i	-0.1%	i
Cc1ccc(CCNC(=O)C2CCCN(S(=O)(=O)c3ccc4c(c3)oc(=O)n4C)C2)cc1 (centres undefined)	-0.8%	14.8%	nt	i	nt	i
CCCN1Cc2cccc(C(=O)Nc3ccccc3F)c2C1=O	1.0%	?	nt	i	nt	i
O=C1CC(c2cccc(Cl)c2)c2cc3c(cc2N1)CCC3 (centres undefined)	-0.6%	-0.7%	1.8%	i	3.98µM*	i
Cc1c(C(=O)Nc2ccc3oc(-c4cccnc4)nc3c2)oc2ccccc12	8.91µM*	0.0%	-2.3%	i	2.1%	i
CCN(Cc1ccc(Cl)s1)C(=O)c1cccc(OCc2c(C)noc2C)c1	0.5%	35.5µM*	0.0%	i	-1.3%	nt
CNc1cc(C(=O)O)nc2ccccc12	-5.2%	nt	nt	nt	7.1%	nt
CC(Cc1cccs1)NC(=S)Nc1ccc(Cl)cc1 (centres undefined)	nt	-13.5%[0.397 µM]	-0.9%	?	-18.0%	i
SMILES	ClpP mod	TDP43 rescue	MmCpn inh	Abeta yeast res	aSyn rescue	FUS yeast rescue
Cc1ccc(-c2nc(C(=O)Nc3cccc(C#N)c3)c3n2CCCCC3)cc1	-0.8%	1.2%	nt	i	0.2%	i
Nn1c(Cc2cccc3ccccc23)nnc1SCc1c(F)cccc1Cl	-1.8%	0.0%	-2.3%	i	6.6%	i
Cc1ccc2ccc3cc(C(=O)Nc4ccc(C)c(F)c4)nc3c2[nH]1	-14.2%	3.98µM*	nt	i	-23.7%	i
CC(C)(NC(=O)c1cc(Cl)c2ccccc2c1O)C(=O)O	4.2%	21.9%	-7.0%	i	6.0%	i
COc1ccc2oc(=Nc3ccc(C(=O)O)cc3)c(C(=O)NCc3ccco3)cc2c1	-2.1%	0.2%	0.1%	i	4.0%	i
O=C(Nc1cccc(F)c1)c1ccc(CSc2ccccc2)o1	nt	-6.0%	0.6%	i	-10.9%	i
O=C(c1cccs1)N1CCN(c2cc(Cl)ccc2Cl)CC1	-1.9%	22.4µM*	0.7%	i	-11.8%	i
CCOc1ccccc1C(=O)N1CCC(n2nnc3cc(C)ccc32)CC1	-5.1%	17.8µM*	-0.1%	i	11.7%	i
CC(C)CN(C(=O)COC(=O)c1cccnc1Cl)c1c(N)n(Cc2ccccc2)c(=O)[nH]c1=O	28.2µM*	9.0%	-0.5%	i	-0.3%	nt
Cc1ccc(CC2CC(=O)N(CCc3ccc4c(c3)OCO4)C2=O)cc1 (centres undefined)	0.6%	28.0%	-0.3%	i	5.0%	i
Cc1ccc(-c2nnc(-c3ccc(NC(=O)c4ccco4)cc3)o2)cc1	31.6µM*	-3.7%	-3.5%	i	-4.7%	i
O=C(NCCc1ccccc1)c1nn(-c2ccccc2Cl)nc1CO	-0.3%	35.5µM*	nt	i	nt	i
Cc1nc(-c2ccc(S(=O)(=O)N3CCN(C4c5ccccc5-c5ccccc54)CC3)s2)cs1	28.2µM*	13.6%	-2.9%	i	6.7%	i
COC(=O)c1ccccc1NC(=O)C(CCS(C)(=O)=O)NC(C)=O (centres undefined)	28.2µM*	2.8%	0.4%	i	2.8%	i
COc1ccc(C2=NN(CC(=O)NCCc3ccc(OC)c(OC)c3)C(=O)CC2)cc1	1.6%	-9.1%	nt	i	nt	i
NNC(=O)Cn1c(-c2ccccc2)cc2ccccc21	-0.4%	-17.3%	-7.1%	i	-1.9%	i
S=C(NCCSCc1ccc(Cl)cc1)Nc1ccccc1	-0.4%	25.1µM*	0.7%	i	-14.9%	nt
COc1cc(Nc2ncnc3onc(-c4ccc(Cl)cc4)c23)cc(OC)c1	-25.4%	16.9%	nt	i	0.2%	i
Fc1ccc(/C=N/n2c(C3CCCCC3)n[nH]c2=S)cc1	-0.9%	?	1.3%	12.6µM*	-11.4%	i
